About 9,900 (2.8%) of roughly 350,000 compounds were called active. Not shown: some 15% with an inconclusive outcome. The list comes from a sample in which actives are over-represented; it also holds similar structures and randomly drawn compounds. Values without a mark were called inactive. Calls come from the whole dose curve; as a rule, active = well fitted activation curve with a large enough effect; inconclusive = small, poorly fitted or top-dose-only effect; inactive = no such curve, though single readings can be large or run the other way.
Experiment: A quantitative high throughput screen for small molecules that induce DNA re-replication in MCF 10a normal breast cells. For activity, positive = re-replication: % of control where 0% means no effect. Note: nearly all actives have a fitted effect of over 50% in size.
Conditions: MCF 10A DNA re-replication, Hoechst nuclear intensity, 48 h; series mostly up to 46.1 µM; activity, positive = re-replication: at the top concentration
Description: H Molecular Libraries Probe Production Network [MLPCN]
NIH Chemical Genomics Center [NCGC]
Assay Provider: Melvin DePamphilis, NICHD, NIH
Eukaryotic cells normally restrict genome duplication to once per cell division. When this process is aberrant, DNA re-replication occurs when cells reinitiate DNA replication before the first round of replication is complete. DNA re-replication induces the DNA damage response, arrests cell proliferation, and triggers apoptosis. The cell cycle components cyclin A, Cdt-1, Cdc6 and geminin are critical regulators of this process and their misregulation results in DNA re-replication in normal and cancer cells. To identify compounds that induce re-replication in normal cells, an image-based assay was used to measure DNA content of nuclei, as detected by the fluorescent DNA binding dye, Hoechst. Cell nuclei were imaged by a fluorescence scanning plate imager and compounds that induce DNA re-replication were identified by the increase of nuclei with elevated fluorescence intensity
For screening, 250 cells in 5 uL/well were dispensed into black clear 1536-well plates (Aurora) using a solenoid-based dispenser. Following transfer of 23 nL compound or DMSO vehicle by a pin tool, the plates were incubated 48 hr at 37 C and 5% CO2. After addition of 1 uL/well Hoescht stain, the plates were incubated 40 min at 37 C, 5% CO2 and total intensity of fluorescent objects (nuclei) were enumerated by an Acumen Explorer Ex3 (TTP LabTech) fluorescence scanning plate imager (405 nm excitation, 500-530 nm emission).
Keywords: NIH Roadmap, MLPCN, MLI, MLSMR, qHTS, NCGC, DNA replication, cancer
Potency is the fitted concentration of half-maximal effect.

| SMILES | activity, positive = re-replication [%] | Potency |
| --- | --- | --- |
| Cc1cc(C(=O)COc2ccc(Br)cc2F)c(C)n1C1CC1 | -1.62 |  |
| COc1ccc(/C=N/NC(=O)c2ccccc2)cc1OS(=O)(=O)c1ccccc1 |  | 20.6 µM (active) |
| COc1ccccc1-c1sc2ccccc2c1-c1ccc(C(C)=O)cc1 | 96.3 |  |
| Cc1ccc(C)c(S(=O)(=O)N(C)c2ccc(OC(=O)C3CCN(C(=O)c4ccc(F)cc4)CC3)cc2)c1 | 4.81 |  |
| O=C(c1ccc(Cl)c(S(=O)(=O)N2CCCCCC2)c1)N1CCN(c2ccc(O)cc2)CC1 | 13.3 |  |
| CCOC(=O)c1c(-c2ccccc2)oc2cc(Br)c(O)cc12 |  | 16.4 µM (active) |
| CC(C)N(Cc1nnc(-c2ccccc2Br)o1)C(=O)c1cc(Cl)nc2ccccc12 | -0.578 |  |
| Cc1ccc(NC(=O)N2CCC(c3nc4c(nnn4Cc4c(F)cccc4Cl)c(=O)[nH]3)CC2)cc1 | -3.7 |  |
| CCOC(=O)N1CCN(C(=O)C2CCCN(c3ncnc4c3sc3cccc(F)c34)C2)CC1 (stereo unspecified) | 8.33 |  |
| CC(Oc1ccc2c(-c3ccccc3)cc(=O)oc2c1)C(=O)NC(Cc1c[nH]c2ccccc12)C(=O)O (stereo unspecified) | -19.5 |  |
| Cc1oc2c(F)c(F)c(F)c(F)c2c1S(=O)(=O)Nc1cccc(C(F)(F)F)c1 |  | 16.4 µM (active) |
| COC(=O)[C@@]1(C)[C@H]2C(=O)N(Cc3ccccc3)C(=O)[C@H]2[C@H]2CN=C(SCC3CC3)N21 | 8.44 |  |
| COc1ccccc1-n1nnnc1SCC(=O)NC(=O)Cc1ccccc1 | -2.37 |  |
| Cc1ccc(-n2c(SCC(=O)N3CCC(C(=O)O)CC3)nc3ccccc3c2=O)cc1C | -3.72 |  |
| CCCC(O)(c1ccccc1)C(c1ccccc1)c1ccccn1 (stereo unspecified) | -1.11 |  |
| CCOc1cc2ccccc2cc1C(=O)Nc1ccccn1 | 5.04 |  |
| Cn1c(N)cc(=O)n(C)c1=S | 0.759 |  |
| COc1ccc(CCNC(=O)CCn2c(=O)c3ccccc3n(CC(=O)NCC3CCCO3)c2=O)cc1OC (stereo unspecified) | 2.67 |  |
| CCCCCCCCNS(=O)(=O)CCNC1CCCCC1 | -22.3 |  |
| COc1ccc(C2NCCCC2c2ccccc2)cc1 (stereo unspecified) | 0.784 |  |
| O=c1cc(-c2ccccc2)[nH]c2cc(F)ccc12 |  | 1.3 µM (active) |
| O=C(NCc1ccc2c(c1)OCO2)c1cc([N+](=O)[O-])ccc1N1CCOCC1 |  | 5.8 µM (active) |
| O=C1CCCCC1C(=O)c1ccccc1 (stereo unspecified) | 1.46 |  |
| CCn1nc(C)c(/C=N/NC(=O)Cc2ccc(Cl)cc2)c1C | -0.496 |  |
| CN1C(=O)c2ccc(C(=O)Nc3ccc(Br)cn3)cc2C1=O | -0.877 |  |
| NC(=S)NN=C1CCCC(C(F)(F)F)C1 (stereo unspecified) | -4.67 |  |

| SMILES | activity, positive = re-replication [%] | Potency |
| --- | --- | --- |
| CCOC(=O)[C@H]1[C@H]2COc3cc(OC)ccc3[C@@H]2N2C(=O)CN(Cc3ccc(Cl)cc3)C(=O)[C@@]12C | -15.2 |  |
| COc1cc(NC(=O)c2ccccc2NS(=O)(=O)c2ccc(Cl)s2)cc(OC)c1 |  | 14.6 µM (active) |
| C=CCOC(=O)C1=C[C@@H](c2ccc3c(c2)OCO3)C[C@@H](OCCCCO)O1 | 2.54 |  |
| Nn1c(SCC(=O)NC2CCCc3ccccc32)nnc1C1CC1 (stereo unspecified) | -1.36 |  |
| O=C(NCCN1CCOCC1)/C(=C/c1ccc(F)cc1)NC(=O)c1ccccc1 | -3.22 |  |
| CCC1(C)Cc2c(sc3nc(SC)[nH]c(=O)c23)CO1 (stereo unspecified) | -1.6 |  |
| COC1C(CO)OC(n2cnc3c(=S)nc(N)[nH]c32)C1O (stereo unspecified) | 11.1 |  |
| Cc1cccc(C)c1Nc1nnc(SCC(=O)NCCCN2CCCC2=O)s1 | -0.211 |  |
| FC(F)(F)c1nnc2c3ccccc3c(Cl)nn12 |  | 20.6 µM (active) |
| Cc1ccc(NC(=S)NC(=O)c2ccc(-c3ccccc3)cc2)cc1 | 12.4 |  |
| Cc1ccc(-c2csc(NC(=O)Cn3[nH]c(=O)c4ccccc4c3=O)n2)cc1 |  | 3.26 µM (active) |
| COc1ccc(C(CNC(=O)c2cc(S(=O)(=O)Nc3cccc(C)c3)ccc2C)N2CCCC2)cc1 (stereo unspecified) | 14.7 |  |
| Cc1nn(Cc2ccccc2)c(C)c1C(=O)NCCN1C(=O)S/C(=C\c2ccc(F)cc2)C1=O | 5.89 |  |
| Cc1noc(C)c1NC(=O)Nc1ccc2c(c1)C(=O)N([C@H](C)CO)C[C@H](C)[C@@H](CN(C)C(=O)Nc1ccc(C(F)(F)F)cc1)O2 | 0.503 |  |
| COc1ccc(NC(=O)COC(=O)c2n[nH]c3ccccc23)c(OC)c1 | 0.862 |  |
| O=S(=O)(NCCc1ccccn1)c1cc(Cl)cc(Cl)c1O | 12.3 |  |
| Cn1c(=O)c2c(nc(Br)n2CCSc2nc3ccccc3o2)n(C)c1=O | 0.906 |  |
| CC[C@]12c3[nH]c4ccc(OC)cc4c3CCN1C(=O)C(CC(=O)NCc1ccco1)C[C@@H]2C(=O)N1CCN(C(=O)C2CC2)CC1 (stereo partly specified) | 12.3 |  |
| COc1ccc(OC)c(NC(=O)CCN2CCC(C)CC2)c1 |  | 5.17 µM (active) |
| CCCCN(CCCC)CC(O)Cn1c2ccccc2c(=O)c2ccccc21 (stereo unspecified) |  | 18.4 µM (active) |
| Cc1cccc(NC(=O)CSc2nc3[nH]ncc3c(=O)[nH]2)c1 | 1.23 |  |
| CC(=O)Nc1ccc(/C=N/Nc2ccc(C(=O)c3c(C)cc4ccccn34)cc2[N+](=O)[O-])cc1 | -1.8 |  |
| COc1ccc(CCNC(=O)COC(=O)C2CC2C)cc1 (stereo unspecified) | -1.5 |  |
| Cc1noc(C)c1S(=O)(=O)N(C)C[C@H]1Oc2ccc(NC(=O)C3CC3)cc2C(=O)N([C@H](C)CO)C[C@@H]1C | -4.09 |  |
| OC(COc1ccccc1)CN1CCN(c2cccc(Cl)c2)CC1 (stereo unspecified) | 6.13 |  |
